Shn3 3UTR inh – reduction of Shn3 3'UTR firefly luciferase signal, primary screen, Schnurri-3 inhibitor project, cell-based, Clone20 osteoblasts, set 2; AID 588674, 2011; Clone20 osteoblast Shn3 3'UTR firefly luciferase, 24 h; inhibition, % at 12.5 µM; 0.52% of 360,000 active;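 active means mean inhibition of at least 75% with every replicate also reaching 75%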;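 further: 0% = median of neutral control wells and 100% = pilot-screen positive control compound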
TRPM1 prom inh – inhibitors of MITF-dependent TRPM1 promoter reporter, primary screen, cell-based, SK-MEL-5, single point, luciferase | SK-MEL-5 TRPM1 promoter luciferase, 24 h | inhibition, % at 12.5 µM | 0.83% of 330,000 active;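 active means mean inhibition across replicates of 60% or more, whatever share of single replicates reaches that level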
LMP1 NFkB inh – EBV LMP1-driven NF-kappaB luciferase reporter inhibitors, primary screen, cell-based, luminescence, single point. 0.69% of 350,000 active. LMP1-induced NF-kappaB luciferase reporter cells. inhibition, % at 12.5 µM; in the data active means inhibition above about 41%;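 further: 0% = neutral control wells and 100% = reference inhibitor control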
TWEAK-Fn14 inh – inhibitors of TWEAK-Fn14 signaling, primary screen, luciferase reporter cells, uHTS; TWEAK-stimulated Fn14 reporter cells, luciferase luminescence, 8 h; inhibition, % at 10 µM; 2% of 360,000 active; in the data active means inhibition above about 50%
TROY signal inh – inhibitors of TROY-driven NF-kB signaling, primary screen, Q293 LMP1-TROYcd cells, NF-kB luciferase, uHTS; Q293 LMP1-TROYcd NF-kB luciferase reporter, 4 h; inhibition, % at 10 µM; 0.98% of 360,000 active; AID 1347056, 2019;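 active means compounds whose plate-normalised and pattern-corrected inhibition of the luciferase reporter signal at the single screening dose is 50% or more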
HIF-2a inh – HIF-2a reporter inhibitors, primary screen, luminescence, 786-0 RCC cells; 786-0 RCC cells HIF-2a reporter, luciferase luminescence, overnight; inhibition, % at 18.8 µM; 0.72% of 360,000 active;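 active means inhibition of the luminescence signal of 40% or more relative to plate controls, in a single-dose primary screen at 18.75 µM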
Mdm2-MdmX confirm – retested Mdm2-MdmX interaction blockers, confirmation, cell-based, luminescence, single concentration, set 2; shares compounds with HIF-2a inh; SaOS-2 split-luciferase Mdm2/MdmX complementation; inhibition, % at 8 µM; 99% of 740 active;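 active means mean inhibition of the luminescence signal across two replicates at or above 26 percent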
HIF-2a inh conf – HIF-2a reporter inhibitor retest, confirmation, luminescence, 786-0 RCC cells. shares compounds with HIF-2a inh. HIF-2a luciferase reporter luminescence, overnight. inhibition, % at 18.8 µM. 56% of 1,800 active. AID 651580, 2012;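 active means mean inhibition across four replicates of at least 40 percent at the single tested concentration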
HIF-1a cs – HIF-1a luciferase reporter signal reduction – MiaPaCa-2 cells, single concentration, counter-screen for HIF-2a inhibitor project, confirmation | shares compounds with HIF-2a inh | MiaPaCa-2 HIF-1a luciferase reporter, desferoxamine, overnight | inhibition, % at 18.8 µM | 72% of 1,800 active;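 active means mean inhibition of the reporter signal across four replicates at the single tested dose of 50% or more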
The depositor's hits bear a star; . = not tested or not shown. Hits are enriched below; roughly 3.4% of the tested compounds scored in any of these assays.

SMILES	Shn3 3UTR inh	TRPM1 prom inh	LMP1 NFkB inh	TWEAK-Fn14 inh	TROY signal inh	HIF-2a inh	HIF-2a inh conf	HIF-1a cs	others
Cc1cccc(/C=N/NC(=O)c2cc(Br)ccc2OCc2ccccc2)n1	35.7	18.7	6.7	-11.2	13.4	13.8	.	.
O=C1c2ccccc2C(=O)c2c1ccc(O)c2O	-1.3	-1.2	-1.3	17.0	-16.1	-15.2	.	.
CC(c1nc2ccccc2c(=O)[nH]1)N1CCCN(S(=O)(=O)c2ccc(F)cc2)CC1 (stereo not drawn)	-8.5	1.8	-17.1	10.7	3.8	21.4	.	.
CN(C(=S)NC(=O)c1ccccc1)C1CCCCC1	-8.3	-2.5	0.6	-7.9	-13.5	50.2*	-0.1	12.9
COc1ccc(N=C2S/C(=C\c3ccc(Cl)c([N+](=O)[O-])c3)C(=O)N2CCN(C)C)cc1	46.7	14.1	-10.5	60.0*	80.6*	79.2*	3.9	101.4*
Cc1cc(C)c2nc(NNC(=O)c3ccc(S(=O)(=O)N4CCCC(C)C4)cc3)sc2c1 (stereo not drawn)	59.2	46.2	2.6	-14.1	6.8	-7.0	.	.	Mdm2-MdmX confirm=85.7*
Clc1cc2cccnc2c2ncccc12	84.9	56.7	25.3	-27.1	4.7	-5.8	.	.
COc1ccc(/C=C2/SC(=O)N(CCNC(=O)C3CC(=O)N(Cc4ccccc4)C3)C2=O)cc1 (stereo not drawn)	-4.0	.	-19.4	-18.1	-49.0	-162.1	.	.
CC(C)(C)c1cc(C(=O)NNC(=O)Nc2ccccc2)n(Cc2ccccc2)n1	13.6	7.7	5.7	2.9	5.9	30.9	.	.
C[C@@H](C(=O)Nc1ccc2c(c1)OCCO2)n1c(=O)[nH]c2ccccc2c1=O	10.4	19.4	42.6*	94.3*	83.7*	41.5*	45.2*	77.8*
Cc1n[nH]c(C)c1S(=O)(=O)N1CCc2ccccc2C1	0.0	3.9	-7.8	-16.8	-18.6	14.7	.	.
O=C1CSC(=S)N1c1cccnc1	26.8	3.4	-14.1	34.7	3.0	10.8	.	.
CC(C)(C)C(=O)/C(=C/c1ccncc1)n1cncn1	97.8*	81.6*	37.8	83.0*	51.0*	93.0*	62.3*	105.6*	Mdm2-MdmX confirm=102.5*
O=C(CCn1cccn1)N1CCCC(Nc2ccc(F)c(F)c2)C1 (stereo not drawn)	-6.0	.	4.9	-0.1	6.8	5.8	.	.
O=C1c2ccccc2C(Nc2cccnc2)N1Cc1ccccc1Cl (stereo not drawn)	-8.5	.	0.2	-29.9	1.2	-1.9	.	.
Clc1nc2c(-c3ccccc3)nnn2c2ccccc12	.	57.5	5.5	32.5	-6.2	-63.5	.	.	Mdm2-MdmX confirm=103.2*
CCN(CC)CCCN=C1N[C@@H](c2cccc(F)c2)C(C(=O)OC)=C(C)N1Cc1ccccc1	-6.6	94.5*	-22.9	-13.3	1.1	8.1	.	.	Mdm2-MdmX confirm=102.2*
Cc1ccc(C)c(S(=O)(=O)N2CCN(c3nc(-c4cccnc4)nc4ccccc34)CC2)c1	11.9	6.9	0.1	30.4	11.6	-8.7	.	.
Cc1cccc(-n2ncc3c(N4CC(C)CC(C)C4)ncnc32)c1 (stereo not drawn)	-0.7	-81.4	-62.8	11.2	33.2	-323.5	.	.
O=C(Nc1ccccc1OC(F)F)c1cc2c(s1)CCC2	-24.2	-25.9	9.7	-54.2	-64.1	-208.9	.	.
COc1ccc(CNC(=O)Cn2cnc3c(=O)n(C)c(=O)n(C)c32)cc1	1.2	20.1	-0.9	3.4	6.9	41.9*	35.9	-7.5
O=C(/C=C/c1ccccc1)/C=C/c1ccccc1	64.1	78.7*	-59.0	90.2*	26.8	93.9*	3.7	103.0*
Oc1cccc2ccc(Nc3ccccn3)nc12	79.1	86.0*	75.3*	-10.8	-0.2	95.5*	78.5*	104.5*	Mdm2-MdmX confirm=103.5*
COc1ccc(C(=O)CSc2nc3ccccc3n2CC(=O)c2ccccc2)cc1	4.2	-6.6	-0.5	18.2	3.0	-8.9	.	.
CC(C)c1nnc(NC(=O)c2nc(S(=O)(=O)Cc3ccccc3)ncc2Cl)s1	94.2*	82.6*	10.7	93.7*	32.4	91.6*	.	.	Mdm2-MdmX confirm=101.7*
SMILES	Shn3 3UTR inh	TRPM1 prom inh	LMP1 NFkB inh	TWEAK-Fn14 inh	TROY signal inh	HIF-2a inh	HIF-2a inh conf	HIF-1a cs	others
CC(C)NCC(O)Cn1c2c(c3ccccc31)CCc1c-2cnn1-c1ccccc1 (stereo not drawn)	9.0	85.3*	18.5	-207.2	-19.6	41.0*	-3.7	105.4*
O=C(CCCSc1nc2ccccc2s1)NC1=NCCS1	-14.5	9.7	-0.1	-12.7	18.8	72.2*	84.9*	47.1
COc1ccc(C(NC(=O)C2CCN(CCc3ccccc3)CC2)c2ccccn2)cc1 (stereo not drawn)	-31.5	.	.	-4.2	-6.8	3.4	.	.
CCc1ccc(NC(=O)c2nc(S(=O)(=O)Cc3ccccc3)ncc2Cl)cc1	96.2*	92.2*	23.1	85.9*	78.8*	94.9*	88.0*	87.0*	Mdm2-MdmX confirm=103.5*
CCS(=O)(=O)c1ncc(Cl)c(C(=O)Nc2ccccc2OC)n1	96.8*	40.9	-19.3	95.0*	73.0*	92.6*	0.6	99.3*
Cc1ccc(NC(=O)c2nc(S(=O)(=O)Cc3ccccc3C)ncc2Cl)cc1C	96.2*	77.9*	28.0	82.8*	85.6*	93.0*	.	.	Mdm2-MdmX confirm=103.5*
N#CC1=C(N)SC(N)=C(C#N)C1c1ccnc2ccccc12	1.9	19.4	3.6	25.8	12.9	15.5	.	.
Cc1cccc(C(C(=O)NC2CCCC2)N(Cc2cccnc2)C(=O)c2csnn2)c1 (stereo not drawn)	-9.0	6.2	3.6	24.6	-4.2	11.3	.	.
COc1ccc(C(=O)Cn2c(C(=O)/C=C/c3ccccc3)nc3ccccc32)cc1	101.8*	35.1	7.4	-20.6	10.7	40.2*	3.0	101.6*
CC(C)CNS(=O)(=O)c1ccc(CCC(=O)Nc2cc(Cl)ccc2Oc2ccccc2)cc1	.	13.1	-6.5	48.5	21.7	14.7	.	.
CC(C)NC(=O)C1(C)CN(S(C)(=O)=O)CC(=O)N1CCCn1ccnc1 (stereo not drawn)	.	.	.	.	.	-5.0	.	.

Assay outcomes deposited in PubChem by several laboratories.
